NS1 inh = qHTS Assay for Inhibitors of Influenza NS1 Protein Function. Potency, µM (top dose mostly 46.1 µM), for inactives: top-dose activity, positive = more growth. 0.4% of 270,000 active; also: potency is read from the fitted curve at half-maximal effect; actives are rising curves; nearly all actives have a fitted effect of over 50% in size
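Recovery from NS1-induced slow growth read by OD600 in budding yeast switched to galactose assay medium (pH 6.0, -URA) at 1:100 dilution. Compound 23 nl per well; the matching strain lacking NS1 serves as control.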
Shiga toxin inh = A qHTS for Small Molecule Inhibitors of Shiga Toxin. 9.2% of 290,000 active. inhibition, % at 38.7 µM. Vero cells, Shiga toxin protein synthesis inhibition reporter; in the data active = inhibition mostly above about 28%, no sharp cut-off; inactive = mostly below about 43%; also: 0% is about no effect
Pf growth 48h = Primary qHTS for delayed death inhibitors of the malarial parasite plastid, 48 hour incubation. P. falciparum luciferase growth in erythrocytes, 48 h. Potency, µM (highest dose often 28.7 µM), inactives show at the highest dose activity change, negative = inhibition, hits mostly inhibitors. 5.9% of 310,000 active; active = well fitted inhibition curve with a large enough effect; inconclusive = small, poorly fitted or top-dose-only effect, or another doubt; inactive = no such curve, though single readings can be large or run the other way; also: potency is read from the fitted curve at half-maximal effect; % is scaled to controls: 0 for no effect and ±100 for the full control effect
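Luciferase-expressing parasites in RBCs, 2% Hct / 0.1% parasitemia final; RPMI 1640 + 0.5% Albumax; 37 C, 5% CO2, one generation; luminescence read-out, lower signal = inhibition.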
SARS PLpro yeast = qHTS of Yeast-based Assay for SARS-CoV PLP; S. cerevisiae expressing SARS-CoV PLpro, growth rescue; Potency, µM (top dose mostly 32.9 µM), for the others: top-dose activity, positive = growth rescue, actives largely listed as activators; 0.19% of 330,000 active; also: potency is read from the fitted curve at half-maximal effect; 0% is about no effect; nearly all actives have a fitted effect of over 55% in size
Pf growth 96h = Primary qHTS for delayed death inhibitors of the malarial parasite plastid, 96 hour incubation; 6.9% of 320,000 active; Potency, µM (top dose mostly 28.7 µM), without a hit: top-dose activity change, negative = inhibition, usual class: inhibitors; P. falciparum luciferase reporter growth, 96 h; AID 504834, 2011; active = well fitted inhibition curve with a large enough effect; inconclusive = small, poorly fitted or top-dose-only effect, or another doubt; inactive = no such curve, though single readings can be large or run the other way; also: potency is read from the fitted curve at half-maximal effect; % is scaled to controls: 0 for no effect and ±100 for the full control effect
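Erythrocytes infected with luciferase-expressing P. falciparum were dispensed at 2% hematocrit and 0.05% parasitemia (final), then incubated with compounds 96 hours at 37 C in 5% CO2. Luminescence after detection reagent addition reported growth.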
CHX counter = Cycloheximide Counterscreen for Small Molecule Inhibitors of Shiga Toxin. 12% of 300,000 active. cell reporter, cycloheximide protein synthesis inhibition counterscreen. max response, %. AID 2314, 2010; in the data active = max response mostly above about 13%, no sharp cut-off; inactive = mostly below about 14%; also: read at 38.3 µM for the half of the compounds with a filed dose; 0% is about no effect
An asterisk follows results filed as active; ? = inconclusive; · = not tested or not shown; [ ] = another dose, or the depositor's remark. Shown are actives, neighbours in structure and some others; about 21% of the full set was active somewhere. Unless noted, calls follow the shape of the full dose curve.

SMILES	NS1 inh	Shiga toxin inh	Pf growth 48h	SARS PLpro yeast	Pf growth 96h	CHX counter
CC(=O)Nc1ccc(/C=C(\C#N)S(=O)(=O)c2ccc(C)cc2)cc1	·	·	·	-19.5%	·	·
CCc1ccc(-n2ccc(=O)c(C(=O)O)n2)cc1	3.5%	3.0	17.6%	-4.2%	35.8%	-1.0
CCN(CC)c1ccc2c(C)cc(=O)oc2c1	·	·	-8.6%	-5.7%	?	·
CC(C)(C)C1CCC(OC(=O)c2cncc(Br)c2)CC1 (stereo not given)	·	38.5	63.1%	0.4%	36.4%	6.5
C1CN(c2nc3nonc3nc2N2C[C@H]3CC[C@H]2C3)CCS1	0.5%	-11.1	-1.7%	-0.2%	?	-2.2
COc1ccccc1/C=N/NC(=O)c1ccc(N(C)S(=O)(=O)c2ccccc2)cc1	·	-8.9	8.9%	0.2%	-18.1%	-9.4
Cc1ccc(S(=O)(=O)N2CCC(C(N)=O)CC2)cc1[N+](=O)[O-]	-33.1%	1.4	15.7%	-2.9%	108.5%	-0.7
COc1cc2c(cc1OC)C(=O)C(CC1CCN(Cc3ccccc3)CC1)C2 (stereo not given)	·	-12.8	?	-2.1%	9.53µM*	1.8
Nc1ccc2oc(-c3cccc4ccccc34)nc2c1	18.0%	-2.4	62.3%	-2.6%	·	-2.0
Cc1cc(NC(=O)c2cccnc2)ccc1Br	-36.4%	44.5*	74.1%	-8.3%	-28.1%	31.1*
CCc1nnc(N/N=C/c2cc(C)c(C)cc2C)n1N	-69.0%	9.8	-19.0%	-13.2%	?	-2.3
COc1ccc(NC(=O)c2ccc(=O)[nH]c2)cc1S(=O)(=O)N1CCCCC1	10.9%	-3.1	1.6%	17.7%	-7.7%	-1.0
CC1CCc2cc(F)cc3c(O)c(C(=O)NCc4ccco4)c(=O)n1c23 (stereo not given)	12.7%	-6.2	2.4%	-5.9%	7.6%	-1.8
C=CCN1C(=Nc2cccnc2)SCC1(O)c1ccc(C)cc1 (stereo not given)	-68.0%	28.0	3.29µM*	-9.6%	16.1%	-1.6
COc1ccc(N/N=C(/N=Nc2nc(C)cc(=O)[nH]2)c2ccccc2)cc1	-46.3%	90.8*	1.65µM*	?	·	61.8*
CC1=NN(c2nc(-c3ccc(C#N)cc3)cs2)C(=O)C1	18.9%	53.4*	-4.3%	0.3%	6.0%	14.6
Cc1ccccc1C(=O)Nc1ccnn1C1CCN(C(=O)C2CCOC2)CC1 (stereo not given)	8.2%	-4.8	-16.2%	5.4%	210.9%	-1.4
COc1ccc(/C=C/C(=O)c2ccccc2)cc1Cn1nnc2ccccc21	17.9%	26.8*	?	12.1%	?	27.3*
Cc1occc1-c1nnc(SCC(N)=O)o1	-5.0%	35.1	21.8%	-0.1%	?	13.5
COc1ccc2cc(CCNC(=O)c3ccc(S(=O)(=O)N4CCCC4)cc3)c(=O)[nH]c2c1	9.1%	-15.4	13.1µM*	-3.6%	5.86µM*	-4.9
CCOc1ccccc1NC(=O)/C(C#N)=C/c1c(C)nn(-c2ccc(F)cc2)c1Cl	17.6%	85.0*	-15.5%	20.0%	20.8%	47.4*
CCCn1cc(S(=O)(=O)CC(=O)Nc2ccc(OCC)cc2)c2ccccc21	-20.5%	-10.5	13.1µM*	-4.5%	19.9%	-0.9
COc1cccc(NC(=O)CSc2nc3ccsc3c(=O)n2-c2ccc(C(=O)O)cc2)c1	·	3.4	-11.5%	1.2%	?	-2.4
CSc1nc(-c2ccc(Cl)cc2)nn1S(=O)(=O)c1ccccc1	6.2%	33.7	105.2%	18.9%	97.9%	10.2
Cc1cccc(N2CCN(C(=O)c3ccccc3OCc3c(C)noc3C)CC2)c1C	·	·	?	0.7%	?	·
SMILES	NS1 inh	Shiga toxin inh	Pf growth 48h	SARS PLpro yeast	Pf growth 96h	CHX counter
CCN1CCN(Cc2ccc(NC(=O)Nc3ccccc3OC)cc2)CC1	-7.0%	10.4*	44.8%	0.4%	-11.0%	35.0*
CCSc1nc(=O)n(-c2ccccc2)c(C)c1C(C)=O	-4.3%	33.3*	37.3%	0.0%	-9.4%	15.9*
C[C@@H]1C=CC(=O)O[C@@H]1c1ccc(C(F)(F)F)cc1	-49.5%	3.2	?	-13.6%	2.33µM*	-2.7
O=C(CSCc1ccc([N+](=O)[O-])cc1)NC1CC1	18.9%	10.3	-3.0%	7.2%	13.1µM*	-4.1
COc1ccc(S(=O)(=O)c2nnn(-c3cccc(Cl)c3)c2N)cc1	·	-3.3	?	-0.9%	?	0.5
O=C(Nc1nc2ccccc2s1)c1cnccn1	-8.3%	53.2*	·	-10.0%	283.9%	31.5*
COc1cccc(-c2csc(N3CCN(C(=S)Nc4ccccc4C)CC3)n2)c1	21.6%	49.2*	-29.9%	-1.2%	-1.8%	17.9*
COc1ccccc1/C=C1\SC(=S)N(CCC(=O)N2CCCCC2CCO)C1=O (stereo not given)	3.9%	-1.7	?	1.6%	?	-4.8
CCOc1ccc(C(=O)N/N=C(\c2ccccc2)c2ccccn2)cc1	-64.4%	61.4*	13.1µM*	-38.4%	11.7µM*	42.3*
CC(C)Oc1ccccc1/C=N/NC(=O)c1ccc(F)cc1	5.5%	20.4*	16.4%	-3.2%	-7.4%	27.3*
COc1ccc(OC)c(S(=O)(=O)N(C)CC(=O)Nc2ccccc2OC)c1	-4.2%	-6.4	-28.9%	·	150.6%	0.9
Cc1cc(C)cc(NC(=O)CN2C(=O)COc3ccc(S(=O)(=O)N4CCCC4)cc32)c1	14.5%	4.0	0.2%	13.3%	?	0.7
Cc1ccc(NC(=O)COC(=O)c2ccc([N+](=O)[O-])o2)cc1S(=O)(=O)N1CCCCCC1	·	58.6*	-2.7%	-1.6%	?	28.3*
C=CCSc1nc2c(cc1C#N)CCC2	-41.3%	28.0	-7.0%	1.5%	?	15.6*
CCOc1ccccc1NC(=S)N1CCN(c2nc(-c3cccc(OC)c3)cs2)CC1	22.0%	47.0	?	6.2%	21.5%	12.8
COc1cc(-c2nnc(SCC(=O)c3ccccc3)o2)cc(OC)c1OC	-15.1%	-7.4	4.3%	-9.1%	11.3%	14.2
COc1ccc(NC(=O)c2c(-c3c(Cl)cccc3Cl)noc2C)cn1	-0.9%	-7.3	?	-2.7%	-6.8%	-1.9
CC(C)(C)NC(=O)COC(=O)/C=C/c1ccccc1[N+](=O)[O-]	0.7%	38.5*	·	-3.5%	4.5%	23.8*
Cc1cc(C)c(OCC(=O)Nc2nc(-c3ccccn3)cs2)c(C)c1	·	50.6	8.28µM*	-13.5%	?	3.6
CCC(C)(C)n1nnnc1CN1CCC(c2nc3ccc(C)cc3[nH]2)CC1	-8.7%	-4.1	·	-7.9%	33.7%	-1.9
CS(=O)(=O)N(CC(=O)N1CCOCC1)c1ccccc1	6.0%	-7.6	15.0%	10.3%	17.2%	-2.7
COc1cccc(-n2cc(-c3ccc(F)cc3)[nH]c2=S)c1	-11.7%	85.6*	-23.5%	-1.5%	-57.6%	37.5*
COC(=O)c1ccc(CSC2=NCCS2)cc1	2.7%	79.3*	143.5%	17.4%	46.8%	60.9*
CCCN1CCCC(c2cccc(S(C)(=O)=O)c2)C1 (stereo not given)	·	29.9	·	·	·	-5.2

High-throughput results as filed in PubChem BioAssay.
